Screening results from PubChem BioAssay.
Compounds with a hit are over-represented: about 3.9% of the library has one in this group of screens.
TGFb inhibitor: inhibitors of TGF-b signaling; hit rate 1.2% among 410,000; HepG2 CAGA-GFP TGF-b/SMAD3 reporter, GFP fluorescence, 18 h; TGF-beta stimulated, 500 pg/mL final; AID 588855; Potency, µM (top dose mostly 46.1 µM), inactives show at the top dose activity, negative = inhibition, usual class: inhibitors; also: % is scaled to controls: 0 for no effect and ±100 for the full control effect; nearly all actives have a fitted effect of over 65% in size
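Per well, imaged GFP fluorescence of HEPG2 CAGA-GFP cells gives the signal; cells get compound, then TGF-beta (500 pg/mL final), 18 h at 37 degrees C; %Activity versus -TGF-beta and +DMSO controls.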
HepG2 tox: counter-screen for TGF-b inhibitors: cytotoxicity in HepG2 cells; HepG2 CAGA-GFP viability, ATP luminescence, 18 h; Potency, µM (top dose mostly 46.1 µM), for inactives: top-dose activity change, negative = cytotoxicity, actives largely listed as cytotoxic; hit rate 0.76% among 410,000
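CellTiter-Glo luminescence gave cytotoxicity after 18 hours at 37 degrees C. The cells were HepG2 CAGA-GFP in 1% FBS DMEM, stimulated with 500 pg/mL TGF-beta after compound addition. %Activity was normalised to no-cell wells (complete cell-killing) and DMSO (no toxicity), and curves were fitted and classified.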
ATXN2 expr inh: reduces ATXN2 reporter expression in HEK-293 cells; HEK-293 ATXN2-luciferase reporter, luminescence, 24 h; Potency, µM (titrated, usually from 57 µM), for the others: top-dose activity change, negative = inhibition, most hits filed as inhibitors; hit rate 0.72% among 360,000; also: % is scaled to controls: 0 for no effect and ±100 for the full control effect; nearly all actives have a fitted effect of over 55% in size
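ATXN2-luciferase reporter cells (luciferase flanked by upstream and downstream ATXN2 gene portions) were treated 24 h at 37 °C with compounds at up to 57 uM. SteadyGlo luminescence gave expression; GF-AFC fluorescence gave viability.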
HT1080-NT tox: kills 2HG-producing HT-1080-NT fibrosarcoma cells | HT-1080-NT fibrosarcoma viability, CellTiter-Glo ATP luminescence, 48 h | Potency, µM (titrated, usually from 46.1 µM), for the others: top-dose activity, negative = less viability, most hits filed as cytotoxic | hit rate 1.6% among 360,000 | AID 686970;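 also: NT is the 2HG producing partner of a matched IDH1 knockdown line; 0% = DMSO-treated cells and -100% = media-only wells without cells; nearly all actives have a fitted effect of over 55% in size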
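Read-out is CellTiter-Glo luminescence after 10 minutes at room temperature, following 48 hours' compound treatment of HT-1080-NT cells (750 cells/well, RPMI, 5% FBS, 37 degrees C).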
S2 tox: viability counter-screen for ATXN expression inhibitors | Potency, µM (series often up to 56.7 µM), usual class: cytotoxic | hit rate 0.49% among 400,000 | S2 cells (HEK-293 line with an ATXN2-luciferase reporter) viability, CellTiter-Fluor protease fluorescence, 24 h; also: nearly all actives have a fitted effect of over 40% in size
HT1080 IDH1KD tx: kills HT-1080 cells with IDH1 knockdown | HT-1080 IDH1 knockdown viability, ATP luminescence, 48 h | Potency, µM (highest dose often 46.1 µM), for inactives: at the highest dose activity, negative = toxicity, usual class: cytotoxic | hit rate 2% among 360,000;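 also: 0% = DMSO wells and -100% = cell-free medium wells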
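CellTiter-Glo luminescence after 48 h compound exposure at 37 degrees C of IDH1-knockdown HT-1080 cells in 5% FBS RPMI. %Activity scaled between DMSO wells and cell-free media wells, with curves fitted and assigned curve classes.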
* = called active by the depositor; i = inactive; ? = inconclusive; nt = no result shown; [ ] = another dose, or the depositor's remark. Calls follow the shape of the dose curve; as a rule, active = well fitted curve in the direction sought with a large enough effect; inconclusive = small, poorly fitted or top-dose-only effect, or another doubt; inactive = no such curve, though single readings can be large; an effect the other way counts as inactive or inconclusive. Potency is read from the fitted curve at half-maximal effect.

SMILES	TGFb inhibitor	HepG2 tox	ATXN2 expr inh	HT1080-NT tox	S2 tox	HT1080 IDH1KD tx
O=C(c1[nH]c(C(F)(F)F)nc1-c1ccccc1)N1CCc2c([nH]c3ccccc23)C1	-13.5%	-21.1%	5.5%	?	i	4.61µM*
Nc1ccc(SC(F)(F)F)cc1C(=O)c1ccccc1	12.6µM*	-103.6%	-23.1%	-2.9%	i	-10.1%
CCOc1ccc(NC(=O)CN(C)C(=O)CSCc2ccc(C)cc2)cc1OCC	18.2%	5.01µM*	-18.7%	1.4%	i	-10.3%
COc1ccc2nc3sc(C(=O)N4CCN(C)CC4)cc3cc2c1	-4.4%	8.91µM*	7.9%	-2.8%	i	-4.8%
Cc1c(C(=O)N2CCCCCC2)c(S(=O)(=O)Nc2ccc(OC(F)(F)F)cc2)c(C)n1C	?	-4.3%	3.3%	nt	?	nt
CCCCCc1cc(=O)oc2c(C(CCN3CCN(c4ccccc4)CC3)c3ccc4c(c3)OCO4)c(OC)cc(OC)c12 (stereo not given)	-7.9%	-13.2%	-3.1%	-0.8%	?	-1.4%
COc1ccc(-n2cc(CNCCCn3ccnc3)c(-c3ccccc3Cl)n2)cc1	-28.6%	-43.0%	-27.4%	-16.0%	i	-16.0%
Cc1ccc(S(=O)(=O)N2CCN(c3nc(-c4cccs4)cc4ccccc34)CC2)cc1	nt	nt	nt	12.8%	nt	3.5%
O=c1cc(/C=C/c2cccs2)[nH]c2ccccc12	-2.2%	-36.8%	18.0%	-23.5%[9.24 µM]	i	7.08µM*
O=C1NC(Cc2ccccc2)c2nc3cc(F)c(F)cc3c(=O)n2-c2cc3ccccc3cc21 (stereo not given)	-2.5%	-21.2%	-31.9%	?	?	?
Cc1cccc(C(=O)NC(=S)Nc2ccc(Cc3ccncc3)cc2)c1	?	-28.7%	-8.4%	?	i	?
COc1cccc(Nc2nc(C(N)Cc3ccc(C(F)(F)F)cc3)cs2)n1 (stereo not given)	?	10µM*	20µM*	13µM*	nt	23.1µM*
CCCCCCCCC1=NCCc2c1[nH]c1ccccc21	?	15.8µM*	-34.4%	?	i	?
Clc1cccc(N2CCN(c3ncnc4c3nc3n4CCCCC3)CC2)c1	?	-46.8%	17.8µM*	nt	nt	nt
CN(Cc1cnn(Cc2ccccc2)c1)C(=O)c1cccc(S(=O)(=O)N2CCOCC2)c1	-15.2%	-1.3%	-11.1%	?	?	?
CCN1CCC(N(Cc2ccc3c(c2)OCO3)C(=O)Nc2cc(Cl)ccc2C(=O)OC)CC1	?	-108.3%	25.1µM*	nt	15.8µM*	nt
Cc1ccc(C(=O)NC(=S)N2CC(C)OC(C)C2)cc1[N+](=O)[O-] (stereo not given)	-16.9%	-28.1%	-1.1%	3.55µM*	i	2.82µM*
CN(C1CCCCC1)S(=O)(=O)c1ccc2c(c1)c(=O)c(C(=O)NCc1ccc(Cl)cc1)cn2C	-10.5%	-2.9%	-6.6%	nt	i	nt
CCC1CN(Cc2cccn2-c2ccccn2)Cc2cc(OC)ccc2O1 (stereo not given)	nt	nt	nt	nt	i	nt
Cc1ccc(C(=O)C(OC(=O)CNC(=O)COc2ccccc2C)c2ccccc2)cc1 (stereo not given)	4.6%	3.2%	nt	nt	nt	nt
COc1ccc2c(c1)c1c(c(=O)n(-c3cccc(Cl)c3)c(=O)n1CC(=O)N1CCCC1)n2C	?	-5.1%	-0.2%	nt	?	nt
CCN(CC)S(=O)(=O)c1ccc(S(=O)(=O)Nc2ccc3c(c2)oc2ccccc23)cc1	?	-75.7%	-14.6%	-5.8%	i	-15.9%
O=[N+]([O-])c1ccc(C=NN2CCOCC2)s1	-5.4%	-44.6%	nt	-3.6%	?	2.2%
O=[N+]([O-])c1cccc(-c2cc3ccccc3[nH]2)c1	-26.0%	-17.9%	1.6%	-0.1%	i	4.7%
O=C(Nc1ccc(Cl)c(Cl)c1)C1C2C=CC3(O2)C1C(=O)N(CCN1CCCCC1)C3C(=O)NC1CCCCC1 (stereo not given)	13.9%	-15.1%	-18.4%	20.6µM*	?	?
SMILES	TGFb inhibitor	HepG2 tox	ATXN2 expr inh	HT1080-NT tox	S2 tox	HT1080 IDH1KD tx
O=C(c1ccc(Cl)c(Cl)c1)N1CCC(=O)N([C@H](COCc2ccc(Cl)cc2)Cc2ccccc2)CC1	nt	nt	?	?	?	25.9µM*
CC(=O)SCC(CC(=O)c1ccc(C)cc1)C(=O)O (stereo not given)	nt	nt	-1.2%	nt	i	nt
Cc1c(C(=O)NCc2ccc(F)cc2)sc2ncnc(NCC3CCCO3)c12 (stereo not given)	nt	nt	nt	nt	i	nt
C=CC[C@@H](CC(=O)N(CCO)Cc1ccccc1)C(=O)N[C@@H](COC(=O)[C@@H](CC=C)CC(=O)OC(C)(C)C)Cc1c[nH]c2ccccc12	?	-37.5%	35.5µM*	?	20µM*	?
CCC(=O)N1N=C(c2ccc(C)o2)CC1c1ccc(N(C)C)cc1 (stereo not given)	-2.0%	7.08µM*	-2.2%	-1.5%	i	-2.1%
CCn1c(C)nc2cc(C(=O)N/N=C(\C)c3ccc(OC)cc3O)ccc21	?	-27.2%	?	?	i	14.6µM*
Cc1cccc(NCc2ccccc2O)c1C	?	-42.0%	-9.0%	-12.4%	?	-25.8%
Cc1ccc(Cl)cc1NC(=O)C(NS(=O)(=O)c1cccc2nsnc12)c1ccccc1 (stereo not given)	?	-1.0%	-13.0%	nt	i	nt
Cc1cc(N(C)C)cc(C)c1/C=C/c1cc[n+](C)c2ccccc12	8.91µM*	-25.2%	nt	nt	nt	nt
COC(=O)Cn1c(=N)n(CCN2CCCCC2)c2ccccc21	-5.0%	1.0%	-6.6%	10.3%	i	8.8%
CCc1ccc2[nH]c(=O)c(CN(CCN(C)C)C(=O)Nc3ccccc3OC)cc2c1	28.8%	-22.9%	-10.5%	?	i	?
O=C(Nc1ccc(Cl)cc1)c1ccc(S(=O)(=O)N2CCOCC2)cc1	-8.5%	-4.3%	-9.3%	3.5%	i	-6.8%
CN(NS(=O)(=O)c1ccc(Br)cc1)c1nc(C(F)(F)F)nc2ccccc12	?	-42.9%	?	?	i	18.4µM*
Cc1ccc2c(=O)cc(C(=O)Nc3ccc(S(=O)(=O)Nc4ncccn4)cc3)oc2c1C	-7.9%	-23.9%	0.8%	nt	i	nt
Cc1cc(O)c(C)c(O)c1/C=N/NC(=O)c1cccnc1	-3.7%	-11.1%	11.2µM*	?	i	?
O=C(CN1CCN(S(=O)(=O)c2cccc(Br)c2)CC1)NCCc1cccs1	-29.6%	-5.3%	-5.2%	-2.7%	i	-0.1%
Cc1ccc(S(=O)(=O)N2CCN(c3nc(-c4cncs4)nc4ccccc34)CC2)cc1	nt	nt	nt	6.4%	nt	2.0%
COc1ccc2c(c1)OC(C)CN(CCNC(=O)C1CCOC1)C2 (stereo not given)	nt	nt	nt	nt	i	nt
COc1ccc(N2C(=O)C3C(C2=O)C(C(=O)c2ccc(Cl)cc2)N2CCCC32)cc1 (stereo not given)	?	-48.7%	?	13µM*	?	18.4µM*
